# Reference: PubChem BioAssay (NCI)
# “And” between values parts separate entries of the source, which are not always exact repeats. Identical values can stand only once. About 83,000 compounds went through this panel and 20% of them were active in at least one assay; those are over-represented in the sample as a whole.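 Single-dose data. Exposure time 48 hours. Values below 10 considered active.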 The source made the active and inactive calls.
# Test system: HS 578T breast
# Assay: NCI-60 one-dose screen, 48 h (100 = growth as untreated, 0 = no growth, -100 = all killed)
# Details: 10 µM
# Description: Growth inhibition of the HS 578T human tumor cell line is measured as a screen for anti-cancer activity. Cells are grown in 96 well plates and exposed to the test compound for 48 hours. Compounds are tested at a single concentration, which is 10^-5 M for most compounds. The reported endpoint is percent growth (GI% or GIPRCNT), where numbers from 0 - 100% represent growth inhibition, and numbers from -100% - 0 represent cell death. For example, a value of 40 represents 60% growth inhibition. A value of 0 means no net growth occurred over the course of the experiment. A value of -40 indicates 40% of cells at the beginning of the experiment died by the end of the experiment. A value of -100 means all cells are dead at the end of the experiment.
# NCI-60 Human Tumor Cell Lines Screen was performed using the standard one-dose NCI protocol, which is described in more detail at https://dtp.cancer.gov/discovery_development/nci-60/default.htm.
# Compounds with GIPRCNT values below 10 were considered active. Activity score was based on GIPRCNT using the following formula: […]
# Score is 0 for GIPRCNT values of 100 or above, 50 for GIPRCNT values of 0, and 100 for GIPRCNT values of -100.
row,Compound,growth
1,S=c1nc[nH]c2nc[nH]c12,54.6% (inactive)

# Same assay, conditions: 10 µM unless noted
row,Compound,growth
1,N=C(N)N1CCc2ccccc2C1,85.9% (inactive) and 98.4% (inactive)
2,CC(NC(=O)CCl)c1ccccc1 (stereo not given),92.5% (inactive)
3,C=CCN1C(=O)c2ccccc2C1=O,99.8% (inactive)
4,CC1=CC(=O)C=CC1=Nc1ccc(N(C)C)cc1,109% (inactive)
5,Cc1cc2ccccc2c2cc3ccccc3cc12,95.2% (inactive)
6,CCNC1=CC(=O)c2ncccc2C1=O,-15.9% (active)
7,CSc1nc(N)c(N)c(N)n1,111% (inactive)
8,O=C1CCC(=O)N1CC1CC2CCC1C2 (stereo not given),115% (inactive) and 102% (inactive)
9,CCCCCCCCCCCCCCCCC(=O)O,100% (inactive)
10,CCc1ccc(OC(=O)CCl)cc1,110% (inactive)
11,Nc1nc(=S)c2[nH]cnc2[nH]1,54.1% (inactive)
12,COc1ccc(COC=O)cc1,104% (inactive)
13,COc1ccc(CCO)cc1,98.2% (inactive)
14,CCCCOC1NC(=O)NC(=O)C1(F)C(=O)OCC (stereo not given),101% (inactive) and 115% (inactive)
15,CCn1c2ccc(N(C)C)cc2c2cc(N(C)C)ccc21,107% (inactive)
16,O=C(c1ccc(Cl)cc1)C1C(c2ccccc2)C1[N+](=O)[O-] (stereo not given),96% (inactive)
17,CCOC(=O)c1ccncc1,101% (inactive)
18,CC(=O)/C(N=Nc1ccc(S(=O)(=O)c2ccc(N=N/C(C(C)=O)=C(/C)O)cc2)cc1)=C(\C)O,109% (inactive)
19,C/C=C/C(=O)OCCCCCCCCCCCC,107% (inactive)

row,Compound,growth
1,CC(C)(C)OC(=O)NCCc1ccc(N)cc1,96% (inactive)
2,COc1ccc(S(=O)(=O)c2ccc(F)cc2)cc1,93.9% (inactive)
3,CC(O)CCNC(c1ccccc1)C(O)c1ccccc1 (stereo not given),110% (inactive)
4,O=C(O)C#Cc1ccc(Cl)cc1,93.6% (inactive)
5,Cc1c(Cl)cc(Cl)c(N)c1Cl,95.3% (inactive)
6,O=C(N=C1C(=O)C2(CCCCC2)C2(N=C(c3ccccc3)OC2=O)C12CCCCC2)c1ccccc1 (stereo not given),95.9% (inactive)
7,ON=C(C1CCCCC1)C1CCCCC1,101% (inactive)
8,Cc1cc(-c2ccc(N=Nc3c(C)nn(-c4ccc(S(=O)(=O)O)cc4)c3O)c(C)c2)ccc1N=Nc1ccc(O)c(C(=O)O)c1,91.8% (inactive)
9,CC(=O)Oc1cc(C(C)C)c(OCCN(C)C)cc1C,99.2% (inactive) and 97.7% (inactive)
10,Cc1cccc(Cl)c1N,87.6% (inactive)
11,COC(=O)c1ccccc1Cl,108% (inactive)
12,COC(=O)c1nc(=S)[nH]c(C(=O)OC)c1C(=O)c1ccc(OC)cc1,76.1% (inactive)
13,Clc1ccc(/C=C/c2ccc3ccccc3n2)cc1,-20% (active) and 168% (inactive) and 96.4% (inactive)
14,Cc1cc(Cl)nc(Nc2ccccc2)n1,99.6% (inactive)
15,COc1cc(C2c3cc4c(cc3C(OC(=O)C[n+]3ccccc3)C3COC(=O)C23)OCO4)cc(OC)c1OC (stereo not given),34.7% (inactive)
16,CCC(C)NC(=O)c1ccccc1C (stereo not given),96.8% (inactive)
17,O=[N+]([O-])c1cccc2ccc(N/N=C/c3ccccc3O)nc12,83.6% (inactive) and 98.7% (inactive)
18,Cc1cc(=NO)cc(C)n1O,103% (inactive)
19,CC1(CO)CCCC1NCCNC1CCCC1(C)CO (stereo not given),112% (inactive) and 106% (inactive)

# Same assay, conditions: 50 µM
row,Compound,growth
1,S=c1nc[nH]c2nc[nH]c12,43.7% (inactive)
